Records with an inconclusive call do not appear. Values without a mark were called inactive. Active and inactive are the calls of the source. The call rests on the fitted dose curve; in most records, active means well fitted inhibition curve with a large enough effect; inconclusive means small, poorly fitted or top-dose-only effect; inactive means no such curve, though single readings can be large or run the other way. Residues, ends and D or L forms follow the SMILES beside them. *: point of attachment. Cbz = O=C(OCc1ccccc1)*; CH2Cl = ClC*
The molecules below were run against Aldehyde dehydrogenase 1A1 (Homo sapiens) (UniProt P00352) (assay: qHTS for Inhibitors of the Aldehyde Dehydrogenase Family (ALDH1A1) Confirmatory screens (AID 2061316; further: nearly all actives have a fitted effect of over 65% in size)). Conditions: ALDH inhibition qHTS; series mostly up to 47.3 µM; activity change, negative = inhibition: at the top concentration.
On the % scale 0 is the no-effect control and ±100 the full control effect; potency means the concentration at half of the fitted maximal effect.

`COc1ccnc(NC(=S)N2CCN(c3cccc(C(F)(F)F)c3)CC2)c1` was tested. Which Potency did it give?
The Potency was 10.1 µM (active).

Which Potency does the source give for `Cc1ccc(-c2nn3c(C)nnc3s2)cc1NCc1ccc(-c2cccc(Cl)c2)o1` here?
The Potency was 6.34 µM (active).

Which “activity change, negative = inhibition” value does the source give for `COc1ccc(N2CCN(c3nc(C(=O)NCc4cccc(C)c4)cs3)CC2)cc1` here?
Its value is -35.5%.

Which “activity change, negative = inhibition” value does the source give for `Fc1c(-c2ccc3ncnc(NCc4cccs4)c3c2)ccc2c1OCO2` here?
Its value is -12.3%.

Which Potency does the source give for `NC(=O)C1CCN(c2nccc(-c3ccc4c(c3)OCCO4)n2)CC1` here?
Its Potency is 0.798 µM (active).

How did the “outcome” value turn out when `CC(C)(C)OC(=O)N1CCN(c2ccc(NCc3cncc(-c4ccc(C#N)cc4)c3)cc2)CC1` was run?
Its value is “inactive”.

For `CC(=O)N1CCN(c2ccc(NCc3ccc(-c4ccc(Br)cc4)o3)cc2)CC1`, which Potency is on record?
The Potency was 5.65 µM (active).

`COc1ccc(S(=O)(=O)Nc2cccc(-c3ccc(N4CCCCCC4)nn3)c2)c(OC)c1` was tested. Which “activity change, negative = inhibition” value did it give?
Its value is -17.5%.

For `Oc1ccc(CNc2ccccc2F)c2cccnc12`, which Potency is on record?
The Potency was 2.25 µM (active).

For `N#Cc1c(-c2ccc(C(=O)c3ccc(O)cc3)cc2)no[n+]1[O-]`, which Potency is on record?
The Potency was 12.7 µM (active).

How did the “activity change, negative = inhibition” value turn out when `Cc1ccc2nc3sc(C(=O)NCCN4CCOCC4)cc3cc2c1` was run?
The value was -17.4%.

With `N#Cc1c(-c2ccc3c(c2)OCO3)no[n+]1[O-]` as the molecule, how does the “activity change, negative = inhibition” value read?
The value was 4.51%.

`Cn1ncc2c(C(=O)NCC(F)F)cc(-c3cccc(C(F)(F)F)c3)nc21` was tested. Which “activity change, negative = inhibition” value did it give?
The value was -1.83%.

For `COc1ccc(-c2ccc(CNc3ccc(N4CCN(C(=O)OC(C)(C)C)CC4)cc3)o2)cc1`, which Potency is on record?
Its Potency is 11.3 µM (active).

Which Potency does the source give for `O=Cc1c(-c2ccccc2)no[n+]1[O-]` here?
The Potency was 0.504 µM (active).

How did the Potency turn out when `O=c1c(Nc2ccc(Cl)c(Cl)c2)c(Nc2nnc(-c3ccncc3)s2)c1=O` was run?
Its Potency is 8.96 µM (active).

For `CC(C)C[C@H](NC(=O)CNC(=O)OCc1ccccc1)C(=O)N[C@@H](Cc1ccccc1)C(=O)CCl` (Cbz-Gly-Leu-Phe-CH2Cl), which “outcome” value is on record?
The value was “inactive”.

For `CC(=O)Nc1ccc(Nc2nc3c(S(=O)(=O)c4cccc(Cl)c4)nnn3c3ccsc23)cc1`, which “activity change, negative = inhibition” value is on record?
Its value is -28.6%.

For `CN(CC(=O)Nc1ccc(N2CCOCC2)cc1)Cc1c(O)ccc2ccccc12`, which Potency is on record?
Its Potency is 2.52 µM (active).

`COc1ccc(Nc2ncc(C(=O)N3CCN(c4ccc(F)cc4)CC3)c3ccccc23)cc1` was tested. Which “activity change, negative = inhibition” value did it give?
Its value is -25.3%.

With `CC(=O)c1ccc(NC(=O)CSc2ccc3nc(-c4ccccc4)cn3n2)cc1` as the molecule, how does the Potency read?
Its Potency is 1.82 µM (active).

How did the “activity change, negative = inhibition” value turn out when `Cc1nc(SCC(=O)c2ccc(F)cc2)n[nH]1` was run?
The value was 6.91%.

With `Cc1ccc(-n2c(=O)c3c(cnn3C)n(CC(=O)Nc3ccccc3C)c2=O)cc1` as the molecule, how does the “activity change, negative = inhibition” value read?
Its value is -14.4%.

`CC(=O)Nc1sc2c(c1-c1cccc(F)c1)CCNC2` was tested. Which “activity change, negative = inhibition” value did it give?
The value was -5.02%.

`CCOc1cc(CNc2ccc(C(=O)O)cc2)ccc1OCc1ccccc1` was tested. Which Potency did it give?
Its Potency is 6.47 µM (active).

Which Potency does the source give for `COc1ccc(C2Nc3ccccc3C(=O)N2Cc2ccco2)cc1COc1cccc(NC(C)=O)c1` (stereo not given) here?
The Potency was 4 µM (active).

Which Potency does the source give for `Oc1ccc(CNc2cccnc2)c2cccnc12` here?
Its Potency is 4 µM (active).

For `COc1ccc(C2Nc3ccccc3C(=O)N2CC(C)(C)C)cc1COc1ccc(NC(C)=O)cc1` (stereo not given), which Potency is on record?
Its Potency is 25.2 µM (active).

For `Cc1cccc(CNc2ccnc(-c3cccc4ccccc34)n2)c1`, which “activity change, negative = inhibition” value is on record?
Its value is -13.6%.

Which “activity change, negative = inhibition” value does the source give for `CC(=O)c1ccc(N2CCN(S(=O)(=O)c3ccc4c(c3)C(C)(C)C(=O)N4)CC2)cc1` here?
Its value is -13.5%.

Reference: PubChem BioAssay (NCATS)
